Screening data deposited in PubChem BioAssay by National Center for Advancing Translational Sciences (NCATS).
Sfp inh: blocks B. subtilis Sfp PPTase activity; Q9F4F7; Potency, µM, inactives show largest response in the series, negative = inhibition, hits mostly inhibitors; AID 1490; 3.5% of 310,000 active; Biochemical Sfp PPTase activity, qHTS;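 further: the enzyme is Sfp with the accession as filed and its product quenches rhodamine fluorescence; 0% = enzyme reaction without inhibitor and -100% = no enzyme wells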
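With Hepes-Na pH 7.6 buffer containing 10 mM MgCl2, Sfp (15 nM) modified BHQ-2-YbbR (12.5 uM) using rhodamine-CoA (5 uM). Two reads 30 minutes apart at 525/598 nm yielded each well's rate.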
HP1b chromo inh: inhibitors of HP1-beta chromodomain binding to methylated histone tails | 0.56% of 390,000 active | P83916 | Potency, µM (titrated, usually from 114 µM), without a hit: at the highest dose activity change, negative = inhibition, hits mostly inhibitors | AlphaScreen HP1-beta / biotin-H3K9me3 peptide binding; further: nearly all actives have a fitted effect of over 70% in size
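HP1-beta protein (50 nM final) preincubated 30 min at room temperature with biotinylated H3(1-18)K9me3 peptide (50 nM) in PBS pH 7.4, 0.01% Tween-20, then compound added for 30 min. AlphaScreen streptavidin donor/nickel chelate acceptor beads (10 ug/mL final), 30 min dark, luminescence read.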
BAZ2B inh: BAZ2B (human) inhibition; Q9UIF8; AlphaScreen BAZ2B-H3K14Ac peptide displacement; Potency, µM (series often up to 114 µM), without a hit: at the top dose activity change, negative = inhibition, most hits filed as inhibitors; 4.4% of 360,000 active; AID 504333; further: on the % scale 0 is the no-effect control and ±100 the full control effect; nearly all actives have a fitted effect of over 60% in size
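AlphaScreen displacement: compounds (up to 110uM) incubated 30 min at room temperature with a preformed 50 nM BAZ2B/50 nM biotinylated H3K14Ac peptide complex in PBS pH 7.4 with Tween-20. Donor and acceptor beads at 10 ug/mL final added, 20 min light-protected before reading.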
G9a block: G9a (human) methyltransferase inhibition; Q96KQ7; G9a H3K9 monomethylation, AlphaScreen, 2 h; Potency, µM (doses to about 102 µM), inactives show at the top dose activity, negative = inhibition, usual class: inhibitors; 8.8% of 350,000 active; AID 504332; further: on the % scale 0 is the no-effect control and ±100 the full control effect; nearly all actives have a fitted effect of over 75% in size
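Signal arises when biotinylated H3K9 peptide, once monomethylated, bridges streptavidin donor and antibody-captured acceptor beads. Enzyme at 20 nM was preincubated 15 min with test compounds; peptide 500 nM and SAM 20 uM then reacted for 2 h.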
L3MBTL1 inh: inhibitors of human L3MBTL1 | Q9Y468 | AlphaScreen L3MBTL1–H3K9me1 peptide binding | Potency, µM (doses to about 57.1 µM), without a hit: at the highest dose activity, negative = inhibition, hits mostly inhibitors | 0.66% of 230,000 active | AID 485360; further: on the % scale 0 is the no-effect control and ±100 the full control effect; nearly all actives have a fitted effect of over 60% in size
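L3MBTL1 50 nM + b-AHA-H3(1-15)K9me1 75 nM, 30 min RT; compound added, 30 min RT; streptavidin donor/Ni-chelate acceptor beads 10 ug/mL each final, 30 min RT dark; AlphaScreen read.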
JMJD2A Tudor inh: inhibitors of human JMJD2A Tudor domain | 4.4% of 390,000 active | Potency, µM (doses to about 114 µM), without a hit: top-dose activity change, negative = inhibition, usual class: inhibitors | AlphaScreen JMJD2A-Tudor / H3K4me3 peptide binding | O75164; further: on the % scale 0 is the no-effect control and ±100 the full control effect; nearly all actives have a fitted effect of over 50% in size
The depositor's hits bear a star; [ ] = another dose, or the depositor's remark. In the library only some 12% were active in any assay of this set; here they are far more common. The call rests on the fitted dose curve; in most records, active means well fitted curve in the direction sought with a large enough effect; inconclusive means small, poorly fitted or top-dose-only effect, or another doubt; inactive means no such curve, though single readings can be large; an effect the other way counts as inactive or inconclusive. Potency means the concentration at half of the fitted maximal effect.

What do the screens show for `CC12CC[C@H]3[C@@H](CCC4(O)C[C@H](O)CCC34/C=N/NC(=O)c3ccc(O)cc3)C1(O)CCC2C1=CC(=O)OC1` (some centres undefined)?
Sfp inh: 10.8%; HP1b chromo inh: 45.7%; BAZ2B inh: -3.5%; JMJD2A Tudor inh: -6.5%

Results for Cc1ccc(-c2nc(CS(=O)CC(=O)NC3CCCC(C)C3C)c(C)o2)cc1 (centres undefined) ?
Sfp inh: 12.6%; HP1b chromo inh: 28.5%; BAZ2B inh: -19.4%; G9a block: 35.5µM*; JMJD2A Tudor inh: -21.1%

What do the screens show for `C[C@]12CCC3C(CC[C@]4(O)C[C@@H](O)CC[C@]34C=O)[C@@]1(O)CC[C@@H]2C1=CC(=O)OC1` (some centres undefined)?
Sfp inh: 5.4%

Results for CC(C)(C)[C@]1(O)C[C@@H]2OC(=O)CC23C(=O)O[C@@H]2OC(=O)[C@H](O)C231 (some centres undefined) ?
Sfp inh: 15.1%; G9a block: 29.2%[59 µM]

How did C[n+]1cccc(C(=O)NCC2CCCO2)c1 (centres undefined) do in these assays?
Sfp inh: -1.9%; HP1b chromo inh: 15.5%; BAZ2B inh: -2.5%; G9a block: inconclusive; L3MBTL1 inh: 1.9%; JMJD2A Tudor inh: -2.7%

How did CCOc1cc(C2NCc3ccccc3-n3cccc32)ccc1OC (centres undefined) do in these assays?
Sfp inh: 5.7%; HP1b chromo inh: -8.5%; BAZ2B inh: inconclusive; G9a block: inconclusive; JMJD2A Tudor inh: inconclusive

How did Brc1c(Br)c(Br)c2n[nH]nc2c1Br do in these assays?
Sfp inh: 16.7%; G9a block: 18.8%[59 µM]

How did C/C(O)=C(/C#N)C(=O)Nc1cc(Br)ccc1Br do in these assays?
Sfp inh: 8.4%

Results for CN1CCN(C(=O)Cc2nc3ccccc3[nH]2)CC1 ?
Sfp inh: 0.8%; HP1b chromo inh: 21.8%; BAZ2B inh: 9.7%; G9a block: -34.8%; L3MBTL1 inh: 2.0%; JMJD2A Tudor inh: -5.7%

What do the screens show for `COc1ccc(CCNCc2cccc(C(F)(F)F)c2)cc1OC`?
Sfp inh: -13.7%; HP1b chromo inh: -7.3%; BAZ2B inh: 50.1µM*; G9a block: 11.2µM*; L3MBTL1 inh: 3.6%; JMJD2A Tudor inh: 44.7µM*

Results for Cc1ccc(OCCOc2cccc(C=C3C(=O)NC(=O)NC3=O)c2)cc1 ?
Sfp inh: 63.1µM*; HP1b chromo inh: 15.0%; BAZ2B inh: inconclusive; G9a block: inconclusive; JMJD2A Tudor inh: inconclusive

What do the screens show for `CN(CC(=O)Nc1cccc(F)c1)CC(=O)Nc1cccc(S(=O)(=O)N(C)c2ccccc2)c1`?
HP1b chromo inh: 39.8µM*; JMJD2A Tudor inh: 0.891µM*

What do the screens show for `Cc1ccc(-c2nc(N3CCOCC3)s[n+]2-c2ccccc2)cc1`?
Sfp inh: inconclusive; HP1b chromo inh: inconclusive; BAZ2B inh: inconclusive; G9a block: 0.891µM*; L3MBTL1 inh: 3.9%; JMJD2A Tudor inh: 8.91µM*

Results for CCOc1ccc2nc(N=Nc3c(O)[nH]c(=S)[nH]c3=O)sc2c1 ?
Sfp inh: 56.2µM*; HP1b chromo inh: inconclusive; BAZ2B inh: 22.4µM*; G9a block: 35.5µM*; L3MBTL1 inh: 7.94µM*; JMJD2A Tudor inh: inconclusive

Results for COc1ccc(OCC(=O)N2CCN(Cc3ccc4c(c3)OCO4)CC2)cc1 ?
Sfp inh: 25.7%; HP1b chromo inh: 12.9%; BAZ2B inh: -9.1%; G9a block: 4.8%; L3MBTL1 inh: -2.0%; JMJD2A Tudor inh: -6.3%

Results for NC(=O)C1CCN(/C=C2\C(=O)NC(=O)N(Cc3ccco3)C2=O)CC1 ?
Sfp inh: inconclusive; HP1b chromo inh: inconclusive; BAZ2B inh: inconclusive; G9a block: inconclusive; JMJD2A Tudor inh: 79.4µM*

What do the screens show for `CCOc1cc(C=O)ccc1O`?
HP1b chromo inh: 22.9%; L3MBTL1 inh: -2.6%; JMJD2A Tudor inh: -20.4%

How did CC(C)CC1C(=O)N2CCC[C@H]2[C@]2(O)O[C@](NC(=O)[C@@H]3C=C4c5cccc6[nH]c(Br)c(c56)C[C@H]4N(C)C3)(C(C)C)C(=O)N12 (some centres undefined) do in these assays?
HP1b chromo inh: 1.6%; JMJD2A Tudor inh: inconclusive

How did COC(=O)C12C/C=C\Cc3ccccc3[C@@H]1CNC2=O (some centres undefined) do in these assays?
Sfp inh: -21.9%

How did Cc1ccc(/C=C2\C(=O)NC(=S)N(c3ccc(F)cc3)C2=O)s1 do in these assays?
Sfp inh: -2.7%; HP1b chromo inh: 11.0%; BAZ2B inh: 44.7µM*; G9a block: 6.31µM*; JMJD2A Tudor inh: -34.0%

How did CCN(CC)c1ccc(/C=C2/C(=O)NC(=O)N(Cc3ccco3)C2=O)cc1 do in these assays?
Sfp inh: 50.1µM*; HP1b chromo inh: -14.3%; BAZ2B inh: 39.8µM*; G9a block: inconclusive; L3MBTL1 inh: inconclusive; JMJD2A Tudor inh: inconclusive

What do the screens show for `CC(CCC(=O)O)C1CCC2C3C(=O)C[C@@H]4CC(=O)CC[C@@]4(C)C3CC(=O)[C@]12C` (some centres undefined)?
Sfp inh: 7.2%; G9a block: -0.2%[59 µM]

How did CN(CCc1ccccc1)Cc1c[nH]c2ccccc12 do in these assays?
Sfp inh: 6.0%; HP1b chromo inh: -9.2%; BAZ2B inh: inconclusive; G9a block: 3.16µM*; L3MBTL1 inh: -3.3%; JMJD2A Tudor inh: inconclusive

How did COc1ccc(-n2c(O)c(/C(C)=N/Nc3ccccc3)c(=O)[nH]c2=O)cc1 do in these assays?
Sfp inh: 0.0%; HP1b chromo inh: 41.9%; BAZ2B inh: -5.9%; G9a block: 39.8µM*; L3MBTL1 inh: 1.2%; JMJD2A Tudor inh: -15.1%

How did CC(C)=CCSc1nnc([C@@H](N)Cc2c[nH]c3ccccc23)o1 do in these assays?
Sfp inh: -1.3%; HP1b chromo inh: inconclusive; BAZ2B inh: -7.9%; G9a block: 3.55µM*; L3MBTL1 inh: 2.4%[11.4 µM]; JMJD2A Tudor inh: inconclusive

What do the screens show for `O=C1NC(=O)C2(Cc3ccccc3N3CCCC32)C(=O)N1Cc1ccccc1` (centres undefined)?
Sfp inh: 56.2µM*; HP1b chromo inh: 33.3%; BAZ2B inh: 0.9%; G9a block: 35.5µM*; L3MBTL1 inh: -8.5%; JMJD2A Tudor inh: -28.8%

How did O=C1NC(=O)[C@]2(Cc3ccccc3N3CCN(c4ccccc4)CC32)C(=O)N1Cc1ccccc1 (some centres undefined) do in these assays?
Sfp inh: -19.6%; HP1b chromo inh: -2.9%; BAZ2B inh: -33.5%; G9a block: 5.01µM*; L3MBTL1 inh: -10.7%; JMJD2A Tudor inh: inconclusive

Results for COc1ccc(CCN2CCC(CNC(=O)c3cnn(-c4ccc(C)cc4)c3C3CCN(C(=O)OC(C)(C)C)CC3)CC2)cc1 ?
HP1b chromo inh: 5.7%; BAZ2B inh: inconclusive; G9a block: -19.9%[59 µM]; JMJD2A Tudor inh: inconclusive

What do the screens show for `COc1ccc(CN2C(=O)CC(=O)NC2=S)cc1`?
Sfp inh: inconclusive; HP1b chromo inh: 30.2%; BAZ2B inh: inconclusive; G9a block: 70.8µM*; L3MBTL1 inh: inconclusive; JMJD2A Tudor inh: -10.7%
